Assay results published in PubChem BioAssay AID1063 (University of Pittsburgh Molecular Library Screening Center, 2008).
Screen size: about 200,000 compounds; about 18,000 (9%) were called active. Only a selection was taken, and actives are over-represented in it overall. Unmarked numbers belong to inactive results. No stated cut-off is given here; in the data, active means inhibition above about 50%; inactive means the rest.

Assay: antileishmanial activity against promastigotes – primary screen (AID 1063);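 further: promastigotes grown with compound for 44 hours at 28 °C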
Settings: Leishmania major promastigotes, resazurin fluorescence viability; at 10 µM; stronger effect = higher value
`COc1ccccc1N1CCN(C(=O)c2cc(-c3ccc(Br)cc3)on2)CC1` gave an inhibition of -7.17%.
Work on `O=C(Nc1ccncc1)c1cc(-c2ccccn2)nc2ccc(Br)cc12` yielded an inhibition of 2.98%.
Work on `O=C(O)c1ccn(COc2ccc(Br)cc2)n1` yielded an inhibition of -6.55%.
For `CCOc1ccc(CN(Cc2ccco2)C(c2cccs2)c2nnnn2C(C)(C)C)cc1` (stereo not drawn), the inhibition was 73% (active).
With `COc1ccc(N/N=C2/CCCCC2=O)cc1` the inhibition was 67.6% (active).
With `Cc1ccsc1/C=N/n1c(=S)[nH]nc(C)c1=O` the inhibition was 99% (active).
`CCN1CCN(C(=O)CCN2C(=O)c3ccccc3C2=O)CC1` showed an inhibition of 4.9%.
With `CC(C)Cc1nn2c(=O)cc(O)nc2s1` the inhibition was 54.9% (active).
For `COc1cccc(NC(=O)c2ccc3c(SCC(=O)O)c4c(nc3c2)CCCC4)c1`, the inhibition was 7.5%.
Work on `CCC(Oc1ccccc1)C(=O)NCc1cccnc1` (stereo not drawn) yielded an inhibition of 3.42%.
`COc1ccc(C(=O)CSc2nnnn2C)c(OC)c1` gave an inhibition of -1.53%.
`C=CCC(CC=C)(C(N)=O)c1ccccc1` showed an inhibition of 2.87%.
For `CCCCCCC(=O)Nc1nc(C)c(-c2csc(Nc3cc(Cl)ccc3OC)n2)s1`, the inhibition was 56.5% (active).
Molecule `COn1c(-c2ccc(Cl)cc2Cl)nc2ncccc21` has an inhibition of -6.75%.
In the case of `Cc1cccc2cc(CN(Cc3cccs3)C(c3nnnn3C3CCCC3)C(C)C)c(=O)[nH]c12` (stereo not drawn), the inhibition was 90.3% (active).
With `Cc1cccc2cc(CN(Cc3nnnn3Cc3ccccc3)C3CCCC3)c(=O)[nH]c12` the inhibition was 36.7%.
For `COc1cccc(NC(=S)N(Cc2ccc(C)cc2)Cc2ccccn2)c1`, the inhibition was 94.4% (active).
`COc1ccc(C)cc1NC(=O)NCc1ccccn1` gave an inhibition of -9.22%.
In the case of `CCOC(=O)C1=C(CC)Nc2ccccc2N=C1NC(=O)c1cccc(S(=O)(=O)N2CCCC2)c1`, the inhibition was 72% (active).
With `O=C(NCc1ccccc1)C1=C[C@H](C2CC2)C[C@H](OCc2ccc(CO)cc2)O1` the inhibition was 6.42%.
`O=C(NC1CCCCCC1)c1cccnc1Sc1ccc(Cl)cc1` showed an inhibition of -4.38%.
With `CCOC(=O)Cc1csc(SCC(=O)NC(C)C23CC4CC(CC(C4)C2)C3)n1` (stereo not drawn) the inhibition was 98.6% (active).
`Cc1ccc(OCC(=O)NC(C)c2ccccc2)c([N+](=O)[O-])n1` (stereo not drawn) showed an inhibition of 11.1%.
Work on `N#Cc1c(C(F)(F)F)cc(-c2ccc(Cl)cc2)nc1SCC(=O)O` yielded an inhibition of -6.26%.
For `CCC1CCCCN1CCCNC(=O)C1CCC(Cn2c(=O)[nH]c3ccccc3c2=O)CC1` (stereo not drawn), the inhibition was -4.5%.
`Cc1cc(-c2nnc(CCC(=O)NC(c3ccccc3)c3ccccc3)o2)no1` showed an inhibition of 5.43%.
Molecule `O=C(Nc1ccccc1C(=O)O)c1cc(S(=O)(=O)N2CCCCC2)cs1` has an inhibition of -7.25%.
`CC(CNC(=O)c1ccc(N)cc1)NC(=O)c1ccc(N)cc1` (stereo not drawn) gave an inhibition of -1.57%.
In the case of `COc1ccc(-c2ccc(CCC(=O)O)n2NC(=O)c2ccc(C(C)(C)C)cc2)cc1`, the inhibition was -4.23%.
Work on `Cc1cc(=O)[nH]c(N/N=C/c2c(C)nn(-c3ccccc3Cl)c2Cl)n1` yielded an inhibition of -2.53%.
For `COc1ccccc1-n1c(=S)[nH]c2c(sc(=S)n2-c2ccc(C)cc2C)c1=O`, the inhibition was -6.57%.
Work on `CC(OC(=O)c1ccccc1N1C(=O)C2C3CCC(C3)C2C1=O)C(=O)c1ccccc1` (stereo not drawn) yielded an inhibition of 32%.
`Clc1ccc(CN2CCN(/N=C/c3cccnc3)CC2)cc1` gave an inhibition of 8.51%.
`Cc1cc(C)c(C#N)c(SCc2[nH]nc3c2C(c2ccccc2)C(C#N)=C(N)O3)n1` (stereo not drawn) gave an inhibition of 8.99%.
`CN(C)S(=O)(=O)c1cccc(NC(=O)COC(=O)c2cc(=O)[nH]c(=O)[nH]2)c1` gave an inhibition of -5.88%.
With `CCc1c(C)nc2cc(C)[nH]n2c1=O` the inhibition was 65% (active).
`O=C(CSc1nncs1)NC1CCCc2ccccc21` (stereo not drawn) gave an inhibition of -8.28%.
Molecule `COc1cc(/C=N/NC(=S)Nc2cccnc2)cc(OC)c1O` has an inhibition of -1.76%.
With `CCCSC(=S)NC1CCS(=O)(=O)C1` (stereo not drawn) the inhibition was 100% (active).
With `CSCCC(NC(=O)c1ccc(=O)n(C)n1)c1nc2ccccc2[nH]1` (stereo not drawn) the inhibition was -5.06%.
`CN(C)c1nc(N)nc(Cn2nnc(-c3ccc(C(F)(F)F)cc3)n2)n1` gave an inhibition of -9.02%.
With `CCC1CCCCN1C(=S)Nc1ccc(C(C)=O)cc1` (stereo not drawn) the inhibition was -8.59%.
In the case of `CCOC(=O)Cc1csc(SCc2cc(=O)oc3cc(O)ccc23)n1`, the inhibition was -10.2%.
With `CCC(=O)N(Cc1cc2cc(OC)ccc2[nH]c1=O)c1ccccc1C` the inhibition was 3.53%.
Molecule `Cc1ccc(CN2CCN(Cc3ccccc3-c3ccco3)CC2CCO)o1` (stereo not drawn) has an inhibition of 3.16%.
With `CC(C)=C1SC(N2CCN(c3cccc(C)c3)CC2)=NC1=O` the inhibition was 1.42%.
For `O=C(NCCc1c[nH]c2ccccc12)c1cc2ccccc2oc1=O`, the inhibition was 1.33%.
`COc1ccccc1CNC(=O)CNC(=O)c1cn(-c2ccccc2OC)c(=O)c2ccccc12` gave an inhibition of -2.45%.
With `O=C(Cn1c(COc2ccccc2)nc2ccccc21)Nc1cc(Cl)c(Cl)cc1Cl` the inhibition was 94.1% (active).
`Cc1cc(NC(=O)CSc2nc3c(cc2C#N)CCCCC3)no1` showed an inhibition of 2.09%.
`C=CCN(c1ccc(Cl)cc1)S(=O)(=O)c1cccc(C(=O)OCC(=O)N(C)C)c1` gave an inhibition of -0.9%.
In the case of `COc1ccc(-n2c(SCC(=O)NCc3ccco3)nnc2-c2c[nH]c3ccccc23)cc1`, the inhibition was 97.7% (active).
`O=C(CNC(=O)c1cc(=O)[nH]c2ccccc12)Nc1ccc(F)c(F)c1` showed an inhibition of 2%.
For `CC1CN(CCCOc2ccccc2-c2ccccc2)CC(C)O1` (stereo not drawn), the inhibition was 88.7% (active).
`Cc1ccccc1OCCOc1ccc([N+](=O)[O-])cc1/C=N/n1cnnc1` showed an inhibition of 37.6%.
With `Cc1[nH][nH]c(=O)c1C(c1ccc2c(c1)OCO2)c1c(C)[nH][nH]c1=O` the inhibition was 25.9%.
Molecule `O=C(CC1CCCCC1)NCc1ccco1` has an inhibition of -0.08%.
`COc1ccccc1NC(=O)COC(=O)Cc1ccc(S(=O)(=O)N2CCCCC2)s1` showed an inhibition of 6.48%.
`CC(=O)c1ccccc1NC(=O)CC1(CC(=O)O)CCCCC1` gave an inhibition of 3.25%.
`Cc1ccc(S(=O)(=O)NC(C(=O)N2CCOCCOCCOCCOCC2)c2ccccc2)cc1` (stereo not drawn) gave an inhibition of -7.01%.
Molecule `CCOC(=O)CN1CCC(c2ccccc2)CC1` has an inhibition of -3.4%.
Work on `COc1ccc(CNCCCO)cc1OC` yielded an inhibition of -3.13%.
In the case of `CC(=O)Nc1ccc(OCC(=O)NCc2ccc(C)cc2)cc1`, the inhibition was -6.13%.
`CC(CO)NCC12CC3CC(CC(C3)C1)C2` (stereo not drawn) showed an inhibition of 7.47%.
For `CCOc1ccc(NC(=O)CCS(=O)(=O)c2ccc3c(c2)CCCN3C(=O)CC)cc1`, the inhibition was 62.8% (active).
For `COc1ccc(CCc2nnc(CCC(=O)NCc3cnn(-c4ccccc4C)c3)o2)cc1`, the inhibition was 6.37%.
With `CCCCOc1ccc(N(CC(=O)NC(C)C)C(=O)CCC(=O)Nc2ccccn2)cc1` the inhibition was 0.57%.
`O=C(NCCc1ccccc1)c1ccc(OCCOc2ccccc2)cc1` showed an inhibition of -1.38%.
With `Cc1ccc(S(=O)(=O)c2ccc(Cl)cc2)cc1S(=O)(=O)NC(C(=O)O)C(C)C` (stereo not drawn) the inhibition was 50.9% (active).
`CCOC(=O)c1c(CN(C)C)n(-c2ccccc2)c2cc(Br)c(O)cc12` gave an inhibition of 15.6%.
In the case of `CC(Oc1ccc(Br)cc1Br)C(=O)NC1CCCC1` (stereo not drawn), the inhibition was -1.48%.
`COc1ccc2nc(Nc3nc(-c4ccncc4)cs3)sc2c1` gave an inhibition of 7.68%.
Molecule `Clc1ccc(N/N=C/c2cccs2)nn1` has an inhibition of -2.51%.
`COc1ccc(C(=O)Nc2ccccc2C(=O)N/N=C/c2ccccc2OC)cc1` showed an inhibition of 6.31%.
`C=CCNC(=O)/C(=C\c1cccc([N+](=O)[O-])c1)NC(=O)c1ccccc1` showed an inhibition of -2.62%.
`O=C(O)c1n[nH]nc1-c1ccccc1` showed an inhibition of -4.14%.
`O=C(COC(=O)c1cnc(Cl)c(Cl)c1)NCc1ccco1` showed an inhibition of -5.74%.
Work on `O=c1oc(/C=C/c2ccccc2)nc2ccccc12` yielded an inhibition of 1.06%.
`CCOC(=O)CNC(=O)N1c2ccccc2Sc2ccccc21` gave an inhibition of 3.23%.
In the case of `CCC(=O)OCCNc1nc(-c2ccccc2)nc2ccccc12`, the inhibition was 88.4% (active).
For `CCN1C(=O)/C(=C\N2CCN(c3ccccc3)CC2)SC1=S`, the inhibition was 0.18%.
With `Cc1cc([N+](=O)[O-])nn1CCCC(=O)Nc1cccnc1Cl` the inhibition was -6.69%.
In the case of `CN(C)c1ccc(/C=N/NC(=O)c2ccc(Cn3cc(Br)cn3)o2)cc1`, the inhibition was 3.04%.
`C=CCNc1nc(Nc2ccc(Cl)cc2)nc(OC)n1` showed an inhibition of 41.2%.
`Cc1ccc(C)c(NC(=O)CSc2nnc(Cc3cccn3C)n2-c2ccc(F)cc2)c1` showed an inhibition of -0.8%.
Molecule `c1ccc(-c2noc(-c3cccs3)n2)nc1` has an inhibition of -1.93%.
In the case of `O=c1cc(CO)oc(CN2CCC(Cc3ccccc3)CC2)c1O`, the inhibition was -2.15%.
In the case of `Cc1cccc2nc(CSc3nc4[nH]ncc4c(=O)n3-c3cccc(Cl)c3)cc(=O)n12`, the inhibition was 56.1% (active).
Work on `CCn1c(SCc2cc(=O)n3ccsc3n2)nc2ccccc21` yielded an inhibition of -1.53%.
With `S=C(Nc1ccc(Br)cc1Cl)N1CCC2(CC1)OCCO2` the inhibition was -4.82%.
With `Cc1csc(NC(=O)Nc2ccccc2[N+](=O)[O-])n1` the inhibition was 4.81%.
In the case of `CCCC/S(C)=N/S(=O)(=O)c1ccc(C)cc1` (stereo not drawn), the inhibition was -10.2%.
With `Cc1sc(NC(=S)NC(=O)c2cccs2)nc1-c1ccc(CC(C)C)cc1` the inhibition was -14.6%.
